Results on 37 compounds are retold here after PubChem BioAssay (NCATS).

Inconclusive results are not listed. Unmarked numbers belong to inactive results. Active and inactive are the calls of the source. The call rests on the fitted dose curve; in most records, active means well fitted inhibition curve with a large enough effect; inconclusive means small, poorly fitted or top-dose-only effect; inactive means flat fitted curve, though single readings scatter.
Potency means the concentration at half of the fitted maximal effect.

The subject of the first test is FAB9. The test is described as follows: qHTS profiling for inhibitors of Plasmodium falciparum proliferation (AID 504749). Further: nearly all actives have a fitted effect of over 60% in size.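 On activity, negative = inhibition: 0% = DMSO vehicle and full inhibition = artemisinin control.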 The settings on record: P. falciparum in erythrocytes, SYBR Green DNA, 72 h; series mostly up to 28.7 µM; activity, negative = inhibition: at the top concentration. In a few lines: (§1)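 Fluorescence of SYBR Green-bound parasite DNA, read at 485/535 nm, served as the growth measure. Infected erythrocytes were cultured with compound 72 h; artemisinin (0.29 uM) and DMSO wells defined the normalization range.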
As to `COc1ccccc1N1CCN(CCCC(=O)c2ccc(F)cc2)CC1`, the “activity, negative = inhibition” value was 4.3%.
For `Cn1cc(NC(=O)c2cc(NC(=O)c3cc(NC=O)cn3C)cn2C)cc1C(=O)NCCC(=N)N`, the Potency was 11.2 µM (active).
On to `CCCCCc1ccc(C)cc1O`, for which the “activity, negative = inhibition” value was -3.37%.
Regarding `CC[C@H]1OC(=O)[C@H](C)[C@@H](O[C@H]2C[C@@](C)(OC)[C@@H](O)[C@H](C)O2)[C@H](C)[C@@H](O[C@@H]2O[C@H](C)C[C@H](N(C)C)[C@H]2O)[C@](C)(O)C[C@@H](C)CN(C)[C@H](C)[C@@H](O)[C@]1(C)O`, the “activity, negative = inhibition” value is -12.8%.
Still for that read-out and setting: the figure for `C=CCN1CCCC1CNC(=O)c1cc(S(N)(=O)=O)cc(OC)c1OC` (configuration not stated) is 5.29%; for `CN(C)CCOc1ccc(/C(=C(/CCCl)c2ccccc2)c2ccccc2)cc1` it is 8.21%; for `C[C@]12CCC(=O)C[C@@H]1CC[C@@H]1[C@@H]2CC[C@]2(C)C=CC[C@@H]12` it is 4.09%.
For `Cc1ccc(S(=O)(=O)O)cc1C`, the “activity, negative = inhibition” value was 1.1%.
Consider `NCC[C@H](O)C(=O)N[C@@H]1C[C@H](N)[C@@H](O[C@H]2O[C@H](CN)[C@@H](O)[C@H](O)[C@H]2O)[C@H](O)[C@H]1O[C@H]1O[C@H](CO)[C@@H](O)[C@H](N)[C@H]1O`, for which the “activity, negative = inhibition” value is 6.15%.
Still for that read-out and setting: the figure for `CN(C)c1ccc(C(=C2C=CC(=[N+](C)C)C=C2)c2c(O)c(S(=O)(=O)[O-])cc3cc(S(=O)(=O)O)ccc23)cc1` is -3.87%; for `COC(=O)CCC[N+](C)(C)C` it is 8.36%.
The same measure, in the same setting: the figure for `CC(C)=CCC/C(C)=C/C=C/C(C)=C/C=C/C(C)=C/C=C/C=C(C)/C=C/C=C(C)/C=C/C=C(\C)CCC=C(C)C` is 4.46%; for `C=CC[N+]1([C@H]2C[C@H]3[C@@H]4CC[C@H]5C[C@H](O)[C@@H](N6CCOCC6)C[C@]5(C)[C@H]4CC[C@]3(C)[C@H]2OC(C)=O)CCCC1` it is -13.4%.
Still for that read-out and setting: the figure for `C#C[C@]1(O)CC[C@@H]2[C@H]3CCC4=CC(=O)CC[C@H]4[C@H]3C(=C)C[C@@]21CC` is -5.36%.
Turning to `CC(C)C1=CC2=CC[C@@H]3[C@](C)(CCC[C@@]3(C)C(=O)O)[C@H]2CC1`, the “activity, negative = inhibition” value was -0.772%.
The same measure, in the same setting: the figure for `Cn1c(=O)c2c(ncn2CCOC(=O)C(C)(C)Oc2ccc(Cl)cc2)n(C)c1=O` is 6.04%; for `O=C(CCCN1CCC(C(=O)c2ccc(F)cc2)CC1)c1ccc(F)cc1` it is -17.6%; for `CC(C)NCC(O)COc1ccccc1-n1cccc1` (configuration not stated) it is 6.29%.
Take `O=C(CCCN1CCN2CCCC2C1)c1ccc(F)cc1` (configuration not stated): the “activity, negative = inhibition” value is 8.22%.
The same measure, in the same setting: the figure for `Cc1ncc(C[n+]2csc(CCO)c2C)c(N)n1` is -1.15% [at 12.8 µM].
Still for that read-out and setting: the figure for `COc1ccc2nc(NC(=O)Nc3ccccc3)sc2c1` is -4.44%.
On to `Cc1cc(C(=O)NCCc2ccc(S(=O)(=O)NC(=O)NN3CCCCCC3)cc2)no1`, for which the “activity, negative = inhibition” value was 5.4%.
On to `N=C(N)c1ccc(/C=C/c2ccc(C(=N)N)cc2O)cc1`, for which the Potency was 1.26 µM (active).
Regarding `Cc1c(C)c2c(c(C)c1OC(=O)CCC(=O)O)CC[C@@](C)(CCC[C@H](C)CCC[C@H](C)CCCC(C)C)O2`, the “activity, negative = inhibition” value is 1.78%.
For `CC(=O)[O][Al][O]C(C)=O`, the “activity, negative = inhibition” value was 8.91%.
On the same count and under the same terms, the figure for `CC1CC(OC(=O)C(O)c2ccccc2)CC(C)(C)C1` (configuration not stated) is 2.77%.
`C=CC[C@@H]1/C=C(\C)C[C@H](C)C[C@H](OC)[C@H]2O[C@@](O)(C(=O)C(=O)N3CCCC[C@H]3C(=O)O[C@H](/C(C)=C/[C@@H]3CC[C@@H](O)[C@H](OC)C3)[C@H](C)[C@@H](O)CC1=O)[C@H](C)C[C@@H]2OC`: the Potency is 2 µM (active).
As to `OCCOCCOCCO`, the “activity, negative = inhibition” value is 6.77%.
Same read-out and setting: the figure for `O=C(OCc1ccccc1)c1ccc(O)cc1` is 4.81%.
On the same count and under the same terms, the figure for `CC(/C=C/C=C(\C)C(=O)O[C@@H]1O[C@H](CO[C@@H]2O[C@H](CO)[C@@H](O)[C@H](O)[C@H]2O)[C@@H](O)[C@H](O)[C@H]1O)=C\C=C\C=C(C)\C=C\C=C(/C)C(=O)O[C@@H]1O[C@H](CO[C@@H]2O[C@H](CO)[C@@H](O)[C@H](O)[C@H]2O)[C@@H](O)[C@H](O)[C@H]1O` is 6.9%; for `COC(=O)[C@@H](N)CS` it is 2.32%.
In the case of `O.O.O.O.O.O.O.O=S(=O)([O-])[O-].[Co+2]`, the Potency was 11.2 µM (active).
As to `CN(C)CCCSc1ccccc1NC(=O)/C=C/c1ccccc1`, the “activity, negative = inhibition” value is -6.41%.
The same measure, in the same setting: the figure for `O=P(O)(O)OP(=O)(O)O` is -15.8%; for `CCSc1ccc2c(c1)N(CCCN1CCN(C)CC1)c1ccccc1S2` it is 6.8% [at 12.8 µM]; for `CCCCCCCCCCCCCCCCCC(=O)OC[C@@H](O)[C@H]1OC[C@H](O)[C@H]1O` it is 3.65%.

In a further test the test system is GB4. The description is as above. The settings on record: P. falciparum in erythrocytes, SYBR Green DNA, 72 h; series mostly up to 28.7 µM; activity, negative = inhibition: at the top concentration. In a few lines:
as §1
For the compound `COc1ccccc1N1CCN(CCCC(=O)c2ccc(F)cc2)CC1`, the “activity, negative = inhibition” value is -22.9%.
As for `Cn1cc(NC(=O)c2cc(NC(=O)c3cc(NC=O)cn3C)cn2C)cc1C(=O)NCCC(=N)N`, the Potency was 7.57 µM (active).
For the compound `CC[C@H]1OC(=O)[C@H](C)[C@@H](O[C@H]2C[C@@](C)(OC)[C@@H](O)[C@H](C)O2)[C@H](C)[C@@H](O[C@@H]2O[C@H](C)C[C@H](N(C)C)[C@H]2O)[C@](C)(O)C[C@@H](C)CN(C)[C@H](C)[C@@H](O)[C@]1(C)O`, the Potency was 7.57 µM (active).
Take `C=CCN1CCCC1CNC(=O)c1cc(S(N)(=O)=O)cc(OC)c1OC` (configuration not stated): the “activity, negative = inhibition” value is -1.2%.
Consider `CC(=O)c1ccc2c(c1)N(CCCN1CCN(CCO)CC1)c1ccccc1S2`, for which the Potency was 8.49 µM (active).
For `C[C@]12CCC(=O)C[C@@H]1CC[C@@H]1[C@@H]2CC[C@]2(C)C=CC[C@@H]12`, the “activity, negative = inhibition” value is -0.895%.
With `Cc1ccc(S(=O)(=O)O)cc1C`, the “activity, negative = inhibition” value was -0.11%.
On to `NCC[C@H](O)C(=O)N[C@@H]1C[C@H](N)[C@@H](O[C@H]2O[C@H](CN)[C@@H](O)[C@H](O)[C@H]2O)[C@H](O)[C@H]1O[C@H]1O[C@H](CO)[C@@H](O)[C@H](N)[C@H]1O`, for which the “activity, negative = inhibition” value was -1.36%.
Same read-out and setting: the figure for `COC(=O)CCC[N+](C)(C)C` is 1.63%; for `CC(C)=CCC/C(C)=C/C=C/C(C)=C/C=C/C(C)=C/C=C/C=C(C)/C=C/C=C(C)/C=C/C=C(\C)CCC=C(C)C` it is -18.7%.
Same read-out and setting: the figure for `Cn1c(=O)c2c(ncn2CCOC(=O)C(C)(C)Oc2ccc(Cl)cc2)n(C)c1=O` is 1.83%; for `Cc1ncc(C[n+]2csc(CCO)c2C)c(N)n1` it is -4.92% [at 12.8 µM].
With `N=C(N)c1ccc(/C=C/c2ccc(C(=N)N)cc2O)cc1`, the Potency is 0.536 µM (active).
On to `Cc1c(C)c2c(c(C)c1OC(=O)CCC(=O)O)CC[C@@](C)(CCC[C@H](C)CCC[C@H](C)CCCC(C)C)O2`, for which the “activity, negative = inhibition” value is 2.79%.
As to `CC1CC(OC(=O)C(O)c2ccccc2)CC(C)(C)C1` (configuration not stated), the “activity, negative = inhibition” value is -14%.
Turning to `C=CC[C@@H]1/C=C(\C)C[C@H](C)C[C@H](OC)[C@H]2O[C@@](O)(C(=O)C(=O)N3CCCC[C@H]3C(=O)O[C@H](/C(C)=C/[C@@H]3CC[C@@H](O)[C@H](OC)C3)[C@H](C)[C@@H](O)CC1=O)[C@H](C)C[C@@H]2OC`, the Potency is 3.79 µM (active).
Turning to `O=C(OCc1ccccc1)c1ccc(O)cc1`, the “activity, negative = inhibition” value was 3.96%.
Same read-out and setting: the figure for `CC(/C=C/C=C(\C)C(=O)O[C@@H]1O[C@H](CO[C@@H]2O[C@H](CO)[C@@H](O)[C@H](O)[C@H]2O)[C@@H](O)[C@H](O)[C@H]1O)=C\C=C\C=C(C)\C=C\C=C(/C)C(=O)O[C@@H]1O[C@H](CO[C@@H]2O[C@H](CO)[C@@H](O)[C@H](O)[C@H]2O)[C@@H](O)[C@H](O)[C@H]1O` is 0.644%; for `COC(=O)[C@@H](N)CS` it is -7.81%.
For the compound `O.O.O.O.O.O.O.O=S(=O)([O-])[O-].[Co+2]`, the Potency was 8.49 µM (active).
Regarding `CCCCCCCCCCCCCCCCCC(=O)OC[C@@H](O)[C@H]1OC[C@H](O)[C@H]1O`, the “activity, negative = inhibition” value is -0.442%.
